Bioassay records as filed in PubChem BioAssay.
SW480 rereplic: induces DNA re-replication in SW480 colon adenocarcinoma cells; AID 624297; Potency, µM (highest dose often 46.1 µM), without a hit: at the highest dose re-replication activation, hits mostly activators; SW480 DNA re-replication, Hoechst DNA content imaging, 48 h; 340,000 compounds, 1.8% hits; further: % of control where 0% means no effect; nearly all actives have a fitted effect of over 55% in size
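Readout is total intensity of Hoechst-stained nuclei, excited at 405 nm and collected at 500-530 nm. Compound treatment lasted 48 hr at 37 C in 5% CO2 before staining.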
KB-V1 MDR tox: KB-V1 MDR subline cytotoxicity; Potency, µM (titrated, usually from 46.1 µM), hits mostly cytotoxic; KB-V1 MDR cells viability, CellTiter-Glo, 72 h; 400,000 compounds, 3.4% hits; AID 1347076; further: on the % scale 0 is the no-effect control and ±100 the full control effect; nearly all actives have a fitted effect of over 60% in size
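In this primary screen, KB-V1 cells overexpressing P-gp are incubated with library compounds (lowest to highest concentration) for 72 h at 37 degrees C before a luminescent ATP viability read.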
MCF10A rereplic: induces DNA re-replication in MCF 10a normal breast cells; MCF 10A DNA re-replication, Hoechst nuclear intensity, 48 h; Potency, µM (series often up to 46.1 µM), for the others: top-dose activity, positive = re-replication, actives largely listed as activators; 350,000 compounds, 2.9% hits; AID 624296; further: % of control where 0% means no effect; nearly all actives have a fitted effect of over 50% in size
ELG1 DNA repair: ELG1-dependent DNA repair inhibition; HEK293T ELG1-luciferase reporter, luminescence, 16 h; DNA damage induced by 5-fluorouridine; Potency, µM (series often up to 46.1 µM), inactives show top-dose activity change, negative = inhibition, actives largely listed as inhibitors; 330,000 compounds, 2.3% hits; AID 504467; further: on the % scale 0 is the no-effect control and ±100 the full control effect; nearly all actives have a fitted effect of over 55% in size
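Overnight (16 hr) co-exposure of 2,000 cells/well to 5-fluorouridine and compound at 37 °C preceded detection. Luciferase was quantified via ONE-Glo luminescence; loss of signal denotes inhibition.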
KB-3-1 cytotox: kills parental KB-3-1 adenocarcinoma cells; 400,000 compounds, 1.4% hits; KB-3-1 viability, CellTiter-Glo ATP luminescence, 72 h; Potency, µM (series often up to 46.1 µM), most hits filed as cytotoxic; further: on the % scale 0 is the no-effect control and ±100 the full control effect; nearly all actives have a fitted effect of over 60% in size
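Luminescent ATP read-out (CellTiter-Glo) measures survival of drug-naive KB-3-1 cells after 72 h compound exposure at 37 °C. Titration series was screened from lowest to highest concentration, with DMSO vehicle plates as background controls.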
Active calls of the source: *; [ ] = remark or other dose. Compounds with a hit are over-represented: about 8.1% of the library has one in this group of screens. The call rests on the fitted dose curve; in most records, active means well fitted curve in the direction sought with a large enough effect; inconclusive means small, poorly fitted or top-dose-only effect, or another doubt; inactive means no such curve, though single readings can be large; an effect the other way counts as inactive or inconclusive. Potency means the concentration at half of the fitted maximal effect.

How did CCOC(=O)C1=C(C)NC(=S)NC1c1ccc(OCC(=O)N2CCCCCC2)c(OC)c1 (stereo not given) do in these assays?
SW480 rereplic: 14.6%; KB-V1 MDR tox: inactive; MCF10A rereplic: -2.8%; ELG1 DNA repair: -16.1%; KB-3-1 cytotox: inactive

How did COc1ccc(NC(=O)C2Cc3ccccc3C(=O)O2)cc1 (stereo not given) do in these assays?
SW480 rereplic: 0.9%; KB-V1 MDR tox: inactive; MCF10A rereplic: 8.7%; ELG1 DNA repair: inconclusive; KB-3-1 cytotox: inactive

Results for Cc1cc(C)nc(NC(=O)CSc2nnnn2-c2ccccc2)n1 ?
SW480 rereplic: -2.4%; KB-V1 MDR tox: 20.6µM*; MCF10A rereplic: 0.5%; ELG1 DNA repair: inconclusive; KB-3-1 cytotox: inactive

How did Cc1cn([C@H]2C[C@H](O)[C@@H](/C=C/C(=O)NCCc3cccs3)O2)c(=O)[nH]c1=O do in these assays?
KB-V1 MDR tox: inactive; KB-3-1 cytotox: inactive

How did O=C(Nc1cccc(C(=O)Nc2ccc(Br)cc2)c1)c1ccccc1 do in these assays?
SW480 rereplic: 2.7%; KB-V1 MDR tox: inactive; MCF10A rereplic: inconclusive; ELG1 DNA repair: inconclusive; KB-3-1 cytotox: inactive

How did Cc1nc(NCc2cccnc2)c2c3c(sc2n1)CCCC3 do in these assays?
SW480 rereplic: -8.1%; KB-V1 MDR tox: inconclusive; MCF10A rereplic: 9.6%; ELG1 DNA repair: -11.5%; KB-3-1 cytotox: inconclusive

Results for O=C(COC(=O)c1ccc(S(=O)(=O)N2CCCC2)cc1)Nc1cccc(Br)c1 ?
SW480 rereplic: 0.5%; KB-V1 MDR tox: inactive; MCF10A rereplic: 8.9%; ELG1 DNA repair: 10.7%; KB-3-1 cytotox: inactive

Results for O=C(Nc1cccc2ncccc12)c1ccc(-c2ccc(Br)cc2)o1 ?
SW480 rereplic: 0.5%; KB-V1 MDR tox: 10.3µM*; MCF10A rereplic: 1.3%; ELG1 DNA repair: inconclusive; KB-3-1 cytotox: inactive

Results for CC1CCN(CCCNC(=O)c2coc3nc4ccccc4nc23)CC1 ?
SW480 rereplic: 8.0%; KB-V1 MDR tox: inactive; MCF10A rereplic: 14.6µM*; ELG1 DNA repair: inconclusive; KB-3-1 cytotox: inactive

Results for COc1ccc(/C=C2/Sc3ccc(C(=O)NCCCN4CCOCC4)cc3NC2=O)cc1OC ?
SW480 rereplic: 20.6µM*; KB-V1 MDR tox: inactive; MCF10A rereplic: 18.4µM*; ELG1 DNA repair: 16.1%; KB-3-1 cytotox: inconclusive

Results for COc1cc(-c2nnc(SCc3ccccc3Cl)o2)cc(OC)c1OC ?
SW480 rereplic: -4.0%; KB-V1 MDR tox: 2.31µM*; MCF10A rereplic: 20.6µM*; ELG1 DNA repair: inconclusive; KB-3-1 cytotox: inactive

How did c1ccc(-c2nc(NCC3CCCO3)c3oc4ccccc4c3n2)cc1 (stereo not given) do in these assays?
SW480 rereplic: -3.6%; KB-V1 MDR tox: 3.66µM*; MCF10A rereplic: inconclusive; ELG1 DNA repair: 16.4µM*; KB-3-1 cytotox: inactive

What do the screens show for `CSC1(SC2=NCCN2)SC2(NCCN2)S1`?
SW480 rereplic: inconclusive; KB-V1 MDR tox: inconclusive; MCF10A rereplic: 3.66µM*; KB-3-1 cytotox: inconclusive

How did COc1ccccc1CNC(=O)C1CCN(S(=O)(=O)c2ccc3[nH]c(=O)ccc3c2)CC1 do in these assays?
KB-V1 MDR tox: inactive; KB-3-1 cytotox: inactive

What do the screens show for `CCCN[C@@H](C)C(=O)Nc1c(C)csc1C(=O)OC`?
SW480 rereplic: -2.9%[20.6 µM]; MCF10A rereplic: -4.6%[20.6 µM]

What do the screens show for `C[C@H]1O[C@@H](O[C@H]2[C@@H](O)C[C@H](O[C@H]3[C@@H](O)C[C@H](O[C@H]4CC[C@@]5(C)[C@H](CC[C@@H]6[C@@H]5C[C@@H](O)[C@]5(C)[C@@H](C7=CC(=O)OC7)CC[C@]65O)C4)O[C@@H]3C)O[C@@H]2C)C[C@H](O)[C@@H]1O`?
SW480 rereplic: 0.411µM*; KB-V1 MDR tox: 0.411µM*; MCF10A rereplic: inconclusive; ELG1 DNA repair: 0.164µM*; KB-3-1 cytotox: 0.184µM*

Results for N/C(=N/OCC(=O)Nc1cccc2ccccc12)c1nonc1N ?
SW480 rereplic: -6.0%; KB-V1 MDR tox: 14.6µM*; MCF10A rereplic: -0.1%; ELG1 DNA repair: 2.4%; KB-3-1 cytotox: inactive
